# Bioassay records as filed in PubChem BioAssay.
# Rows were chosen to be rich in hits. Some 4.6% of all compounds tested hit in one or more screens of this group.
# HSF-1 act: increases HSF-1 driven luciferase reporter signal. NIH3T3-HGL HSF-1 luciferase reporter, MG132, 8 h; 100% = twice DMSO control signal. activation, % at 9 µM. actives 1.7% (n = 300,000). AID 504408;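 active = mean replicate activation of at least 50% with a set share of replicates each reaching 50%; inconclusive = only one of those two conditions met; inactive = mean below 50% and too few replicates reaching it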;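 also: 0% = median of the neutral control wells and 100% = twice that signal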
# FXN GAA850 act: increases GAA850 frataxin promoter reporter activity | HEK293 lucGAA850 FXN promoter luciferase reporter, 24 h; percent of 10 µM SAHA response | activation, % at 6 µM | actives 0.56% (n = 360,000) | AID 540364;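 active = activation above the average of all compounds screened plus 3 SD, cutoff fixed separately per campaign, cut at about 7.5% in these data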;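 also: 0% = DMSO wells and 100% = 10 µM SAHA wells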
# AHR activator: activates the human aryl hydrocarbon receptor | AHR-responsive luciferase reporter cells, luminescence | activation, % at 5 µM | actives 2.5% (n = 320,000); in the data active = activation above about 47%;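 also: 0% = vehicle wells and 100% = reference agonist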
# Target sequence (P35869 whole entry, looked up): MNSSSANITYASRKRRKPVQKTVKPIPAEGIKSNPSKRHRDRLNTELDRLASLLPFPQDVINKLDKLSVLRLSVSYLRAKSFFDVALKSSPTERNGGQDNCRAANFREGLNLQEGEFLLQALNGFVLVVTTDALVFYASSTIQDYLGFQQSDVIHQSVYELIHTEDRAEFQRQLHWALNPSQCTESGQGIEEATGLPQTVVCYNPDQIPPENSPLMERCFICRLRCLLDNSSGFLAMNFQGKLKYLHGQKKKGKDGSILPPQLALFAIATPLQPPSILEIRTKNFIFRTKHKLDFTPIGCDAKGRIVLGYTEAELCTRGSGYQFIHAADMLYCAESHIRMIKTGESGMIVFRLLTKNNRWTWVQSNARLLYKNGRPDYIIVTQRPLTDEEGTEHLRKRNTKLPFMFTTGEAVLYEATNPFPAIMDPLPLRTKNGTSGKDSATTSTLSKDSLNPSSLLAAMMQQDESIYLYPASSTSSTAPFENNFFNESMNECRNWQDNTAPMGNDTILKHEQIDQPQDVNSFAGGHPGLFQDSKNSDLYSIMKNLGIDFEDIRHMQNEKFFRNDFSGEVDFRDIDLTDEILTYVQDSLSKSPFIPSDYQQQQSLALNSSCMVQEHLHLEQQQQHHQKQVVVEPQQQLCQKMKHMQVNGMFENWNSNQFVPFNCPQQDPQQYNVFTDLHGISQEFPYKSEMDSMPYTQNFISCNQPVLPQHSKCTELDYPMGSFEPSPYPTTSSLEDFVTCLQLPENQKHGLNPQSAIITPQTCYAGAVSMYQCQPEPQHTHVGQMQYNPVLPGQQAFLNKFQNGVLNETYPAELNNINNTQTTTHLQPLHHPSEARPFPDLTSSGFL
# HSF1 inhib: HSF1 inhibition. NIH3T3-HGL HSE-luciferase, MG132-induced, luminescence 8 h; hits give low values. activity change, negative = inhibition, % at 7.5 µM (by protocol). actives 0.77% (n = 300,000). AID 2098;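 active = more than half of replicate wells show activity change below -50%, luminescence cut by over half; inconclusive = some wells, but at most half, below -50%; inactive = no replicate well below -50%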;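 also: luciferase reports HSF-1 transcriptional activity via heat shock element; 0% = median of DMSO wells and -100% = zero luminescence signal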
# * = called active by the depositor; ? = inconclusive; · = not tested or not shown.
SMILES,HSF-1 act,FXN GAA850 act,AHR activator,HSF1 inhib
c1ccc(-c2nc(-n3nc4ccccc4n3)nc3ccccc23)cc1,12.7,-0.8,21.9,-6.1
O=C(Nc1ccc2c(c1)OCCO2)c1ccc(Br)c(S(=O)(=O)N2CCOCC2)c1,·,-10.2,·,·
Cc1ccc(CNc2nc3ccccc3s2)s1,17.4,-2.0,67.6*,-2.8
COc1ccc(C(=O)NC(C)c2ccc(-n3ccnc3)cc2)c(OC)c1OC (centres undefined),7.1,-1.2,18.3,-1.7
N#C/C(=C\c1ccc(Cl)cc1)c1nc2ccccc2o1,74.8*,-0.1,20.9,61.6
Cc1c(Cl)ccc2c1NC(=O)[C@]21N[C@@H](CCC(N)=O)[C@H]2C(=O)N(c3ccc(F)cc3)C(=O)[C@H]21,-1.9,0.3,21.3,1.8
COc1ccc2nc3sc(C(=O)NCc4cccs4)c(N)c3cc2c1,54.7*,·,-4.8,30.9
O=C(Cn1c(=O)n(Cc2ccco2)c(=O)c2ccccc21)Nc1cccc(Cl)c1,-3.5,4.2,1.8,2.9
Cc1ccc2[nH]c3ccccc3c(=O)c2c1,47.2,2.2,6.4,11.8
CC(C)NCC(O)COc1ccc(COCCOC(C)C)cc1 (centres undefined),-0.8,-0.2,-1.2,-0.8
Cc1csc(NC(=O)CSc2nc3ccccc3c3c2CCCC3)n1,58.1*,2.3,19.4,21.9
CC(C)(C)C1CCC2(CC1)C(Nc1cccc(C(F)(F)F)c1)=NC(=S)N2CC#N (centres undefined),-13.2,-1.9,0.0,-1.5
O=c1oc(-c2cccs2)nc2sc3c(c12)CCC3,-3.2,-0.4,1.8,0.8
Cc1cc(Nc2ccc(Br)cc2F)n2nc(C)nc2n1,-2.9,-1.4,55.8*,-0.8
CC1(C)CC(=O)c2sc(NS(=O)(=O)c3ccc(Br)cc3)nc2C1,-12.7,1.4,0.5,0.8
O=C(N/N=C\C=C\c1ccco1)c1cc(-c2ccc3ccccc3c2)n[nH]1,57.4*,4.5,30.0,29.4
CCN(CC)c1ccc(C(=O)Nc2ccccc2)cc1[N+](=O)[O-],43.2,2.0,53.1*,9.7
Brc1ccc2[nH]c3c(c2c1)CCC3,-3.5,0.0,11.1,0.6
O=C(c1ccccc1)c1ccc(-c2ccc(O)cc2)cc1,41.7,6.8,·,18.0
C/C(=N\NC(=O)c1nnn(-c2nonc2N)c1COc1ccc(F)cc1)c1ccc(Cl)cc1,9.3,0.5,1.1,2.7
CCCc1cc2c(=O)c(-c3ccccn3)coc2cc1OC,46.6,5.0,0.5,15.1
O=C1C2=C(Nc3ccccc3SC2c2ccco2)c2ccccc21 (centres undefined),-5.6,0.6,70.3*,-5.5
Cc1ccc(Nc2nc(N)c([N+](=O)[O-])c(N3CCCC(C)C3)n2)cc1C (centres undefined),21.1,4.9,51.3*,9.4
CCOC(=O)N1CCN(S(=O)(=O)c2ccc(C(=O)NNc3nc4c(C)cccc4s3)cc2)CC1,-19.1,-3.6,19.9,-3.5
N=c1n(CCN2CCOCC2)c2ccccc2n1CC(=O)c1ccc(Cl)c(Cl)c1,-2.0,1.0,91.4*,4.6
SMILES,HSF-1 act,FXN GAA850 act,AHR activator,HSF1 inhib
Nc1cc(-c2ccc(Cl)cc2)nn1-c1ccccc1,12.1,4.9,-5.4,3.9
CNC(=S)N(Cc1ccco1)Cc1cc2cc(OC)ccc2[nH]c1=O,39.2,0.5,5.9,8.6
C=CCOc1ccc(C(=O)Nc2ncn[nH]2)cc1,24.4,1.5,65.8*,-0.9
O=C(N/N=C/c1ccc(Cl)cc1)c1ccc2c(c1)OCO2,54.8*,-1.4,8.9,35.7
CC(C)OC(=O)c1sc2nc(-c3ccccc3)ccc2c1N,-70.8,-10.3,-9.1,-66.8*
CCN(CC)CCCNC(=O)C1CCC(CNS(=O)(=O)c2ccc(Cl)cc2)CC1 (centres undefined),-73.1,2.2,0.1,-67.3*
COc1ccc(-c2nc(CSCC(=O)N3CCC(C(N)=O)CC3)c(C)o2)cc1OC,-5.9,0.2,0.1,-1.9
Cc1ccc(S(=O)(=O)NC(=O)Nc2ccc(C)cn2)cc1,68.6*,2.0,5.6,25.1
CCc1ccc(OCc2nnc(SCC(=O)N3CCN(c4ccccc4)CC3)o2)cc1,26.1,-0.6,-0.9,1.7
O=C(c1ccco1)N(CC1CCCO1)c1nc(-c2ccccc2)cs1 (centres undefined),16.9,1.7,20.1,3.1
O=C(NCCc1ccccc1)c1ccc2c(c1)OCCO2,-69.5,-15.7,-25.0,-66.0*
Cc1cccnc1NC(=O)Nc1ccccc1,-7.6,3.9,3.8,2.7
COC(=O)c1c(-c2ccccc2)nn(-c2ccccc2)c1C(=O)OC,16.9,0.6,-0.5,8.6
O=C(c1ccccc1-c1nc(-c2ccc(Cl)cc2)no1)N1CCCC1,5.8,1.4,53.3*,4.3
COc1cccc(CNC(=O)C2CCCN2S(=O)(=O)c2ccc3c(c2)C(C)(C)C(=O)N3C)c1 (centres undefined),4.8,-1.2,-1.1,-7.4
Cc1ccc(NS(=O)(=O)Cc2ccccc2)nc1,-3.0,0.8,8.0,4.3
Cc1ccc(S(=O)(=O)/N=C2/C=C(Sc3ncn[nH]3)C(=O)c3ccccc32)c(C)c1,·,·,49.9*,·
O=C(Nc1ccc2c(c1)OCO2)C(c1ccccc1)N1CCC2(CC1)OCCO2 (centres undefined),-4.2,0.5,11.4,1.8
COc1ccccc1C(=O)N1N=C(c2ccc(NS(C)(=O)=O)cc2)CC1c1cccs1 (centres undefined),54.2*,3.7,3.1,12.4
Cc1cccc(C(=O)NC(C)c2ccc(-n3ccnc3)cc2)c1C (centres undefined),-13.6,2.1,43.6,-3.2
CCC(C)NC(=O)Nc1ccccc1C (centres undefined),2.4,-0.2,-0.9,-10.0
C=CCOc1c(Br)cc(C2C3=C(CCCC3=O)N(C)C3=C2C(=O)CCC3)cc1OCC,12.3,-1.7,8.1,-1.2
O=C(O)CCc1ccc(-c2ccc(Cl)cc2)n1CC(=O)Nc1ccccc1,-3.8,0.2,2.4,10.2
Cc1cc(C(=O)COC(=O)c2ccc3c(c2)OCO3)c(C)n1Cc1cccs1,-10.2,3.8,-2.6,1.0
O=C(CSc1nnc2c3ccccc3c3ccccc3c2n1)Nc1ccccc1,7.6,·,47.2*,8.3
SMILES,HSF-1 act,FXN GAA850 act,AHR activator,HSF1 inhib
COc1cc(/C=N/NC(=O)c2ccncc2)ccc1OC(C)=O,2.6,-1.1,7.8,-4.9
COc1ccc(OC)c(Nc2nc(-c3sc(NC(=O)C(C)(C)C)nc3C)cs2)c1,-61.8,1.1,61.3*,-47.2
COc1ccc2o/c(=N/NC(=O)c3cccs3)c(C(N)=O)cc2c1,56.3*,5.8,11.7,5.2
COC(=O)c1cnc2c(c(C)nn2C)c1OC,59.2*,0.8,-0.7,19.2
CCN1C(=S)SC(=O)C1=C1C=C(C)N(Cc2ccco2)C(C)=C1,-59.0,0.9,-2.0,-53.9*
Cc1cc(Cl)ccc1NC(=S)Nc1ccccn1,55.5*,3.5,·,26.6
CC1CCCN(C(=O)C2CCN(S(=O)(=O)c3ccc4c(c3)CC(C)N4C(=O)C3CC3)CC2)C1 (centres undefined),-75.5,-0.1,2.1,-68.5*
Cc1ccsc1C1Nc2ccc3ncccc3c2C2=C1C(=O)CC(C)(C)C2 (centres undefined),10.9,-0.5,2.1,5.4
Cc1nnc(NC(=O)c2sc3ccccc3c2Cl)s1,22.0,3.7,47.7*,10.8
COc1cc2c(cc1OC)C(c1cccs1)N(C(=S)NC(C)C)CC2 (centres undefined),90.6*,-3.5,-0.6,54.7
CCN(CC)CCn1c(=N)n(CC(=O)c2ccc(Br)s2)c2ccccc21,6.1,-1.2,70.0*,4.3
